The record followed here is PubChem BioAssay.

Usually inhibition stands for the relative decrease from the control value, in per cent.

A number with no mark means an inactive call. Some of the results follow. The source made the active and inactive calls. Rule as the data show it, unless noted: active = inhibition above about 22%; inactive = the rest.

Assay [1] deals with Oxytocin receptor (Homo sapiens) (UniProt P30559). Briefly: human OXTR agonists, confirmation, fluorescence, CHO-OTR cells, triplicate (AID 434963;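 active = mean activation above about 20% derived from the earlier single-dose screen, limit read from the data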;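 also: peak over minimum fluorescence ratio per well during a 100 second FLIPR read; 0% = DMSO alone and 100% = oxytocin high control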). Particulars: Fluo-8 calcium fluorescence, agonist, at 3 µM, stronger effect = higher value.
Oxytocin receptor (Homo sapiens), sequence (P30559 whole entry, looked up): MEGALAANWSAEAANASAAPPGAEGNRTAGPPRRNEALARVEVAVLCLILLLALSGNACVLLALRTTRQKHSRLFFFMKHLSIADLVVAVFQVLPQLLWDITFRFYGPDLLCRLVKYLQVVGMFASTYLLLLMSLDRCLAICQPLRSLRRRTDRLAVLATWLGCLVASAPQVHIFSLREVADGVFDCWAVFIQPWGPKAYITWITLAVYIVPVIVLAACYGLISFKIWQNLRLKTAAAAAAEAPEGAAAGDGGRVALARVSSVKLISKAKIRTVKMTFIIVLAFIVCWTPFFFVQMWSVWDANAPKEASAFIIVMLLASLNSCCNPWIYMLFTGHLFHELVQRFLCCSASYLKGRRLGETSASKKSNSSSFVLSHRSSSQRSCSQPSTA
Assay [2] deals with Vasopressin V1a receptor (Homo sapiens) (UniProt P37288). Briefly: V1a receptor agonists, calcium signal, counter-screen for OXTR agonist project, triplicate, fluorescence, CHO-V1R cells (AID 434991;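 active = mean activation over triplicate exceeds the hit threshold set in the earlier primary screen, cut at about 20% in these data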;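 also: peak over basal fluorescence ratio within a 100 second read; 0% = DMSO alone and 100% = 3 nM vasopressin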). Particulars: Fluo-8 calcium fluorescence, at 3 µM, stronger effect = higher value. For orientation: The purpose of a counterscreen is to sort out artefacts and off-target activity.
Vasopressin V1a receptor (Homo sapiens), sequence (P37288 whole entry, looked up): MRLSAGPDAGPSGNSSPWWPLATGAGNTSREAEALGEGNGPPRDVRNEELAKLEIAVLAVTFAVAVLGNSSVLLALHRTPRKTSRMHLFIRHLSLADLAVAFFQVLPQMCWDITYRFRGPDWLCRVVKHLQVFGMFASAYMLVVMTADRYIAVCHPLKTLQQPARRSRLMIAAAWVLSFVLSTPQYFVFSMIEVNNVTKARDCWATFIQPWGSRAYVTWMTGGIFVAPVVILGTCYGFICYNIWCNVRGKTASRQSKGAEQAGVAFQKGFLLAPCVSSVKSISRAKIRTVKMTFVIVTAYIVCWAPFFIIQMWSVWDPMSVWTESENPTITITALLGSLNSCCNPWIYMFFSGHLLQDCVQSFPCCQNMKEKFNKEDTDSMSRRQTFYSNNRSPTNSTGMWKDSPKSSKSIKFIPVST
Assay [3] has as its target Photoreceptor-specific nuclear receptor (Homo sapiens) (UniProt Q9Y5X4). Briefly: NR2E3 agonists, confirmation, biochemical, TR-FRET (AID 2379; in the data active = activation above about 20%). The settings on record: cell-free NR2E3 corepressor release, 5 h, at 3.98 µM, stronger effect = higher value. Background: Time-resolved FRET reads energy transfer from a long-lived donor to a nearby acceptor.
Assay [4] concerns the target Peroxisome proliferator-activated receptor gamma (Homo sapiens) + Nuclear receptor corepressor 2 (Homo sapiens) (UniProt P37231+Q9Y618). Briefly: agonists of PPARg-NCOR2 corepressor interaction, counter-screen for NR2E3 agonist project, biochemical, TR-FRET (AID 504787; in the data active = inhibition above about 20%;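 also: 0% = DMSO vehicle and 100% = wells without protein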). The settings on record: TR-FRET PPARg-NCOR2 coregulator interaction, at 3.98 µM, stronger effect = higher value.

In assay [5] the target is Lytic switch protein BZLF1 (Epstein-Barr virus (strain B95-8)) (UniProt P03206). Briefly: EBV Zta binding to ZRE DNA, inhibitors, confirmation, biochemical, fluorescence polarization, triplicate (AID 2361;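 active = mean inhibition across triplicate runs above the hit threshold derived for the original primary screen, cut at about 33% in these data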;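 also: 0% = Zta with DMSO and 100% = wells lacking Zta protein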). Particulars: at 11.1 µM, stronger effect = higher value. (In general: Polarisation of emitted light reports the rotation of a fluorescent probe.)
Lytic switch protein BZLF1 (Epstein-Barr virus (strain B95-8)), sequence (P03206 whole entry, looked up): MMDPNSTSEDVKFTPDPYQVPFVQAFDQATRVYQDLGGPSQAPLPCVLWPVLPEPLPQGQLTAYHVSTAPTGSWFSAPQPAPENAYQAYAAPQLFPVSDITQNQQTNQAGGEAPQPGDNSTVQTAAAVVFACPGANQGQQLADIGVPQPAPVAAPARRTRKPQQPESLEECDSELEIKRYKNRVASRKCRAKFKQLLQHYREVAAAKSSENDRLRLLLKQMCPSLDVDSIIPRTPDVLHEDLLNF
For assay [6], the system named is Epstein-Barr virus nuclear antigen 1 (EBNA-1), Human herpesvirus 4. Briefly: EBNA-1 DNA-binding inhibition, counter-screen for ZTA inhibitor project, biochemical, fluorescence polarization (AID 2362; call rule not given here). Particulars: at 14.8 µM, stronger effect = higher value.
Assay [7] concerns the target Receptor-interacting serine/threonine-protein kinase 2 (Homo sapiens) (UniProt O43353). Briefly: NOD2-RIPK2 binding disruptors, retest, confirmation, fluorescence, CHO cells, BLA complementation, triplicate (AID 624370;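 active = mean inhibition across replicates above a set limit taken from the earlier primary screen, cut at about 21% in these data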;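 also: 0% = DMSO-only wells and the high end = clavulanate BLA-blocked wells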). Particulars: CCF4 FRET, at 4.98 µM, stronger effect = higher value.
A short description of assay [8]: beta-lactamase reporter inhibitors in CHO cells, confirmation, artefact control for NOD2-RIPK2 interaction inhibitor project, cell-based, CHO-K1 CMV-bla, CCF4 FRET, fluorescence (AID 624371;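 active = mean inhibition above the low-control mean inhibition plus three low-control SD, cut at about 11% in these data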;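 also: 0% = DMSO only wells and 100% = clavulanate high control wells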). The settings on record: CCF4 FRET ratio, counterscreen, at 4.98 µM, stronger effect = higher value.
The target in assay [9] is Platelet-activating factor acetylhydrolase (Homo sapiens) (UniProt Q13093). Briefly: pPAFAH (PLA2G7) enzyme inhibitors, confirmation, biochemical, fluorescence polarization, human (AID 463230;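 active = mean inhibition of the triplicate above the hit cutoff set for the earlier primary screen, cut at about 25% in these data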;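 also: 0% = enzyme with DMSO and 100% = wells lacking pPAFAH enzyme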). The settings on record: recombinant pPAFAH, FP-Rh probe fluorescence polarization; at 3.39 µM; stronger effect = higher value.
Platelet-activating factor acetylhydrolase (Homo sapiens), sequence (Q13093 whole entry, looked up): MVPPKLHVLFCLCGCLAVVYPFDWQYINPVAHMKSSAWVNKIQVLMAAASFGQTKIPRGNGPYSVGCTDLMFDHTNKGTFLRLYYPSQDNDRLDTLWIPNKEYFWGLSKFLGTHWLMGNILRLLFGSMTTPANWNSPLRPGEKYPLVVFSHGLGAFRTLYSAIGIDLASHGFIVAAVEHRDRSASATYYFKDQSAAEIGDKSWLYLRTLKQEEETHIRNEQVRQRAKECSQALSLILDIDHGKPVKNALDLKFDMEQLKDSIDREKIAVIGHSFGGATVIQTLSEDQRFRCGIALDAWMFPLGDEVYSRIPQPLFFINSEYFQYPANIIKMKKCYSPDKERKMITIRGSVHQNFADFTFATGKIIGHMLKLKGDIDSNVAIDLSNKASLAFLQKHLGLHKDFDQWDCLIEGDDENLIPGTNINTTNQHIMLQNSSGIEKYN
Assay [10] deals with Glutathione S-transferase omega-1 (Homo sapiens) (UniProt P78417). Description: GSTO1 inhibitor hit confirmation, counter-screen for RBBP9 inhibitor project, biochemical, fluorescence polarization, triplicate (AID 2176;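 active = inhibition above the primary screen's cutoff, its mean inhibition plus 3 SD, cut at about 35% in these data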;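 also: loss of polarization as inhibitors block binding of rhodamine sulfonate ester activity probe; 0% = GSTO1 with DMSO and 100% = wells lacking GSTO1 enzyme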). Particulars: recombinant GSTO1, probe fluorescence polarization; at 5.96 µM; stronger effect = higher value.
Glutathione S-transferase omega-1 (Homo sapiens), sequence (P78417 whole entry, looked up): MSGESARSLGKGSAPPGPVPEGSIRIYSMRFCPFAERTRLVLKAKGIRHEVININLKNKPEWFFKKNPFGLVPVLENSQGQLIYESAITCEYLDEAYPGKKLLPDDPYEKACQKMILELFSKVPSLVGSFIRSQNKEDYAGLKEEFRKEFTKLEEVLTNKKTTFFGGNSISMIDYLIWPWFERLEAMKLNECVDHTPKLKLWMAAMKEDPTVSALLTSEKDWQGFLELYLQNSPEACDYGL
Assay [11] in a line: StAR promoter reporter inhibitors, counter-screen for LRH-1 inverse agonist project, cell-based, luminescence, high throughput (AID 651611; in the data active = inhibition above about 28%). The settings on record: StAR promoter luciferase reporter counterscreen, at 3.6 µM, stronger effect = higher value.
Assay [12] has as its target Nuclear receptor subfamily 5 group A member 2 (Homo sapiens) (UniProt O00482). Description: LRH-1 (NR5A2) inverse agonists, retest, confirmation, cell-based, luminescence (AID 651613; in the data active = inhibition above about 42%;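 also: HEK293T cells co-transfected with LRH-1 and StAR promoter luciferase reporter; 0% = vehicle wells and 100% = parental cells lacking receptor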). Particulars: cell-based LRH-1 luciferase reporter, inverse agonism; at 3.6 µM; stronger effect = higher value.
Assay [13] concerns the target Steroidogenic factor 1 (Homo sapiens) (UniProt Q13285). Description: SF1 (NR5A1) inverse agonists, counter-screen for LRH-1 inverse agonist project, cell-based, luminescence, high throughput (AID 651614; in the data active = inhibition above about 44%;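 also: cells cotransfected with StAR promoter reporter and SF1 expression vector; 0% = vehicle on cells with receptor and 100% = vehicle on cells lacking receptor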). Particulars: cell-based SF1 luciferase reporter, at 3.6 µM, stronger effect = higher value.
A short description of assay [14]: VP16 transactivation reporter inhibitors, counter-screen for LRH-1 inverse agonist project, cell-based, luminescence, high throughput (AID 651615; in the data active = inhibition above about 33%). Particulars: Gal4-VP16 luciferase reporter cells, at 3.6 µM, stronger effect = higher value.
Assay [15] has as its target Insulin-degrading enzyme (Homo sapiens) (UniProt P14735). Description: human IDE inhibitors in live cells, confirmation, fluorescence polarization, HEK cells, FAbetaB substrate (AID 435028;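 active = mean inhibition across triplicate wells above the cutoff set by the earlier primary insulin-degrading enzyme screen, cut at about 16% in these data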;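 also: 0% = DMSO wells and 100% = 60 µM reference IDE inhibitor Ii1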). Particulars: FAbetaB cleavage, at 5.59 µM, stronger effect = higher value.
Assay [16] in a line: cytotoxicity in HEK cells, cytotoxicity control for IDE inhibitor project, cell-based, luminescence (AID 449730).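 Also: 0% = vehicle wells and 100% = reference cytotoxic drug.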 Particulars: HEK293 cytotoxicity, ATP luminescence; at 5.59 µM; stronger effect = higher value.
Assay [17] addresses Photoreceptor-specific nuclear receptor (Homo sapiens) (UniProt Q9Y5X4). Briefly: NR2E3 agonist confirmation in cells, cell-based, luminescence, CHO-S two-hybrid (AID 624378;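 active = average inhibition above a cutoff equal to the mean inhibition of all tested compounds plus one SD, cut at about 70% in these data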;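 also: 0% = DMSO in NR2E3 cells and 100% = DMSO in cells lacking NR2E3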). Particulars: CHO-S mammalian two-hybrid NR2E3-NCOR, luciferase luminescence; at 3.98 µM; stronger effect = higher value.
The nature of assay [18]: GAL4-VP16 reporter modulators, confirmation, counter-screen for NR2E3 agonist project, cell-based, luminescence, CHO-S, high throughput (AID 624379;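 active = mean inhibition above a cutoff equal to the average over all tested compounds plus one standard deviation, cut at about 70% in these data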;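 also: luciferase from a UAS reporter driven by GAL4-VP16 transactivation; 0% = DMSO with VP16-transfected cells and 100% = DMSO with cells lacking VP16; higher means less reporter light so more repression of VP16 activity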). Particulars: CHO-S GAL4-VP16 luciferase reporter, at 3.98 µM, stronger effect = higher value.

Insulin-degrading enzyme (Homo sapiens), sequence (P14735 whole entry, looked up): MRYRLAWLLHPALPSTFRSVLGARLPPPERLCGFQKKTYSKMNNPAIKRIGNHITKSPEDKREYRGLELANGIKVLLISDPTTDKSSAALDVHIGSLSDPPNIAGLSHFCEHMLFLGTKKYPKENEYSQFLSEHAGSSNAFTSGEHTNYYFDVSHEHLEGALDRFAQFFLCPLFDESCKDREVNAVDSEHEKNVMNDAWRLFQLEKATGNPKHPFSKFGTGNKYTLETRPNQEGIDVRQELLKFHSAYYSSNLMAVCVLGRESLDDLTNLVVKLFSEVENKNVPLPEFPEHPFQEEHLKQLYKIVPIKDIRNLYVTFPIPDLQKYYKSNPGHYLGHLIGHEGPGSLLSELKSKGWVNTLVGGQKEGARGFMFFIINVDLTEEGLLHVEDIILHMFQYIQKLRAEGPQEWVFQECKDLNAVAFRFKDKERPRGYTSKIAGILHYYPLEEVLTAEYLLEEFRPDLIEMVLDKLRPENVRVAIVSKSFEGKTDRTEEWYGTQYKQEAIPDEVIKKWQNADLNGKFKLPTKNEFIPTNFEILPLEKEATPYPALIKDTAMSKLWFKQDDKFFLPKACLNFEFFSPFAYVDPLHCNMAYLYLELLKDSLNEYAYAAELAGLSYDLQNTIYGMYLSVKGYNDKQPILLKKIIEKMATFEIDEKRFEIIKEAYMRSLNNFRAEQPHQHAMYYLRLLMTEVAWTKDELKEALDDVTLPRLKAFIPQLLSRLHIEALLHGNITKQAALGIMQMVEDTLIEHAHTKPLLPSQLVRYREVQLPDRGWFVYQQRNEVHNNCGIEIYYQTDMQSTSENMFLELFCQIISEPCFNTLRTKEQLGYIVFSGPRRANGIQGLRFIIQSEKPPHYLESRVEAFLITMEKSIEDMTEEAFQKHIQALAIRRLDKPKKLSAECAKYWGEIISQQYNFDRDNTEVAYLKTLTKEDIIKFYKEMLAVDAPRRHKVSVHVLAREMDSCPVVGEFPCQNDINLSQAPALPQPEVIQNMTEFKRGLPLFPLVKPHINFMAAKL
Photoreceptor-specific nuclear receptor (Homo sapiens), sequence (Q9Y5X4 whole entry, looked up, the tested form may be a part): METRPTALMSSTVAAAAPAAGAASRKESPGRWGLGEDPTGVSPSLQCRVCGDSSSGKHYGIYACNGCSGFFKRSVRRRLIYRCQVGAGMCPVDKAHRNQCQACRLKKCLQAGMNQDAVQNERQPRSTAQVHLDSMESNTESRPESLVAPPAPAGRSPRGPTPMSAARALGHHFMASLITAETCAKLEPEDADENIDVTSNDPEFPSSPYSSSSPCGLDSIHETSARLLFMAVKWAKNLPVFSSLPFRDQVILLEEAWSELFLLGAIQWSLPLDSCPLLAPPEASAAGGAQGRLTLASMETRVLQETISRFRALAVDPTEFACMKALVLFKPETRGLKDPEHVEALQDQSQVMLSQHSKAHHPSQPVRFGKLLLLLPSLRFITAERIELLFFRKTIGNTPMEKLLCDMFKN
Receptor-interacting serine/threonine-protein kinase 2 (Homo sapiens), sequence (O43353 whole entry, looked up): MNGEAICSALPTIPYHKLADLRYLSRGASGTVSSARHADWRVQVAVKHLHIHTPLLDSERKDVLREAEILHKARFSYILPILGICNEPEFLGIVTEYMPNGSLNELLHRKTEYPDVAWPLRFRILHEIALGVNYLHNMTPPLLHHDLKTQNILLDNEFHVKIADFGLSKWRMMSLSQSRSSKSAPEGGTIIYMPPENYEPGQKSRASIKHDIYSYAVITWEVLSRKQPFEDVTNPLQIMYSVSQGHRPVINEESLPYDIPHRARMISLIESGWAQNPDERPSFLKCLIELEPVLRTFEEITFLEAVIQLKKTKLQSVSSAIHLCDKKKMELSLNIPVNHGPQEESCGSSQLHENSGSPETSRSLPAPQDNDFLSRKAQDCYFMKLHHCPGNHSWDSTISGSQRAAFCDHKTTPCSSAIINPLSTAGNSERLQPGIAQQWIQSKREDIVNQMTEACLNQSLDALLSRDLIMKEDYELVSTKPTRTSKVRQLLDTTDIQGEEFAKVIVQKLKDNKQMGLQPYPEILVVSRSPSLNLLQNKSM
Nuclear receptor subfamily 5 group A member 2 (Homo sapiens), sequence (O00482 whole entry, looked up): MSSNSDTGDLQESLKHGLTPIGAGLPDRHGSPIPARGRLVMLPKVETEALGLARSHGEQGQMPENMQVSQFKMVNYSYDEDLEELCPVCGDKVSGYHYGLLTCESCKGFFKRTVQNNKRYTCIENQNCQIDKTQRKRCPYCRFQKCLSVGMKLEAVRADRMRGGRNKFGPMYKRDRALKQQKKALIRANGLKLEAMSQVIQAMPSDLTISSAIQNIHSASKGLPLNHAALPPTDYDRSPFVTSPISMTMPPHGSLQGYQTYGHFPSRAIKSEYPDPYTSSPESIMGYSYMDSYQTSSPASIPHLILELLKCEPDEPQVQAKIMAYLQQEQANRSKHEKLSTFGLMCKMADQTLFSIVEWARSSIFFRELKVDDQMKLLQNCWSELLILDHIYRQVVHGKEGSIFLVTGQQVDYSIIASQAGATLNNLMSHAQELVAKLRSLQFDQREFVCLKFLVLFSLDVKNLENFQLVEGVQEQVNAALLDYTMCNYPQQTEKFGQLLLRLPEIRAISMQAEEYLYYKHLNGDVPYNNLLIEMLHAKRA
Steroidogenic factor 1 (Homo sapiens), sequence (Q13285 whole entry, looked up, the tested form may be a part): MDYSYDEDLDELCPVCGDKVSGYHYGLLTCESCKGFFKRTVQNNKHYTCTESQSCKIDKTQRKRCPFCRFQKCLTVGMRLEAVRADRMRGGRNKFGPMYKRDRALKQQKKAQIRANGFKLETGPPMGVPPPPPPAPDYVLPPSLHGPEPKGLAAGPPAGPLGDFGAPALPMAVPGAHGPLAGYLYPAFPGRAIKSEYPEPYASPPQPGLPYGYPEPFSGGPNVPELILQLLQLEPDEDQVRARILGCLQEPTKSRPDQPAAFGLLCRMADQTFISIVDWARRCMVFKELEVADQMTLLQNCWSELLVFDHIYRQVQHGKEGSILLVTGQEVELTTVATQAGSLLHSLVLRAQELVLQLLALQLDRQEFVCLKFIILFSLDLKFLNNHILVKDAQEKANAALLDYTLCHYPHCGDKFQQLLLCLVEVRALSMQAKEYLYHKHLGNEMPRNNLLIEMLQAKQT

As for `CC(CO)(CO)NC(=O)c1ccc(=O)[nH]n1`, the activation in assay [1] was -0.33%; in assay [2], 0.63%.
`CN(C)CCCN(C(=O)c1ccc(S(=O)(=O)N2CCCCCC2)cc1)c1nc2ccc(Br)cc2s1`: the values for the activation in [1] and in [2] were 6.69% and 11.3%, respectively.
For `COc1cccc(-n2c(=S)[nH]c3c(oc4ccccc43)c2=O)c1`, the activation (reported as inhibition) in assay [3] was 14.3%. Further, in assay [4], the inhibition was 8.55%.
In the case of `CN1CCN(CCCNC(=O)c2ccc(/C=C3\Oc4ccccc4N(Cc4ccc(Cl)cc4)C3=O)cc2)CC1`, the inhibition is 51.8% (active) in assay [5], -1.35% in assay [6], 29% (active) in [7] and 12% (active) in [8].
Turning to `CC1(C)CC[C@@]2(C(=O)O)C(C1)C1=CCC3[C@@]4(C)CC[C@H](O)C(C)(C)C4CC[C@@]3(C)[C@]1(C)C[C@H]2O` (stereo partly drawn), the activation in assay [1] is 67.3% (active); in [2] it was 1.34%.
`CSc1nnc(SCc2nc3sc(C(=O)O)c(C)c3c(=O)[nH]2)s1`: the inhibition in assay [5] is 55.8% (active); in [6], 5.58%; in [9] it was 43.4% (active).
Regarding `Cc1nn(-c2ccccc2)c(C)c1NC(=O)CCl`, the inhibition was 83.7% (active) in assay [10]; 28.1% (active) in [11]; 35.5% in [12]; 61.1% (active) in assay [13]; -83.9% in assay [14].
As to `CN(Cc1ccccc1)Cc1ccccc1F`, the activation (reported as inhibition) in assay [3] is -2.78%. The inhibition in assay [4] is -3.03%.
Take `O=C(c1ccco1)N1CCN(C(=O)C2CC(c3ccc(F)cc3)=NO2)CC1` (stereo not drawn): the activation in assay [1] was -0.63%; in [2] it was 0.05%.
Take `C#CCOCCOCCOCCNc1nc(N2CCN(C(=O)CCCCCCCCCCNC(=O)[C@H]([C@@H](C)CC)n3cc(CCCCN=C(N)N)nn3)CC2)nc(N2CCN(C(=O)CCCCCCCCCCNC(=O)[C@H](CO)n3cc(CCCSC)nn3)CC2)n1`: the inhibition in assay [5] was 57.5% (active); in assay [6], 1.4%.
For `CCN1CCN(CCNC(=O)c2ccc(/C=C3/Sc4ccccc4N(Cc4cccc(C)c4)C3=O)cc2)CC1` the same measures were 49.5% (active) and 1.16%.
As for `COc1cccc(CNCCc2c[nH]c3ccccc23)c1OCc1ccccc1F`, the activation in assay [1] was 14.2%; in assay [2], 12.1%.
As for `O=C(Nc1ccc(Cl)c(Cl)c1)N1CC=C(c2ccccc2)CC1`, the inhibition was 4.7% in [15] and 8.42% in [16].
On the same counts, the results for `O=C(Oc1c(-c2ccco2)oc2ccccc2c1=O)c1cccnc1` are 93% (active) and 8.69%.
In the case of `O=C(/C=C/c1ccc(OCc2c(F)cccc2Cl)cc1)N1CCOCC1`, the values for the inhibition in assay [15] and in assay [16] were 12.4% and 67.9% (active), respectively.
For `CN1/C(=c2/s/c(=C3/C(=O)N(c4ccccc4)NC3=Nc3ccccc3)n(C)c2=O)C(C)(C)c2ccccc21` the same measures were 8.19% and 11.6%.
Regarding `COc1ccc(NS(=O)(=O)c2ccc(Oc3c(C#N)cccc3C#N)cc2)cc1`, the activation in assay [1] is 17.5%; in assay [2], 13.7%. Further, the inhibition in assay [17] is 94.9% (active); in assay [18], 88% (active).
Turning to `Cc1cccc(-n2c(Cc3cc(=O)[nH]c(=O)[nH]3)nnc2SCC(=O)Nc2cccc(C(F)(F)F)c2)c1`, the results for the inhibition in [15] and in assay [16] were 6.02% and 3.28%, respectively.
On the same counts, the results for `COc1ccc(N2CCN(C(=O)/C(C#N)=C/c3ccccc3)CC2)cc1` are 8.71% and 5.82%.
Regarding `CCOc1cc2c(Cl)ncnc2c(OCC)c1OCC`, the inhibition in assay [15] is 4.73%; in assay [16], 6.67%.
